Laboratory results: PubChem BioAssay (NCI)
About 83,000 compounds went through this panel and 20% of them were active in at least one assay; those are over-represented in the sample as a whole.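 For each line, cells grew in 96-well plates with the test compound present at a single concentration for 48 hours.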 Active and inactive are the calls of the source. Rule for the calls: active = growth percent below 10; inactive = the rest.

Columns and labels:
Test in all cases: NCI-60 one-dose screen, 48 h (100 = growth as untreated, 0 = no growth, -100 = all killed)
SR leukemia = settings: 10 µM unless noted
RPMI-8226 leukemia = settings: 10 µM unless noted
OVCAR-8 ovarian = settings: 10 µM unless noted
OVCAR-5 ovarian = settings: 10 µM unless noted
OVCAR-4 ovarian = settings: 10 µM unless noted
SK-OV-3 ovarian = settings: 10 µM unless noted
IGROV1 ovarian = settings: 10 µM unless noted
OVCAR-3 ovarian = settings: 10 µM unless noted
HS 578T breast = settings: 10 µM
NCI/ADR-RES ovarian = settings: 10 µM unless noted
T-47D breast = settings: 10 µM unless noted
BT-549 breast = settings: 10 µM unless noted
MDA-MB-435 melanoma = settings: 10 µM unless noted
SW-620 colon = settings: 10 µM unless noted
MCF7 breast = settings: 10 µM unless noted
HCT-116 colon = settings: 10 µM unless noted
HCC-2998 colon = settings: 10 µM
KM12 colon = settings: 10 µM unless noted

Measured: growth

Cc1oc2c(C(=O)N/N=C\c3ccc(O)cc3O)c[nH]c2c1C
active: SR leukemia 8.4% | OVCAR-3 ovarian -16% | NCI/ADR-RES ovarian 1.19% | BT-549 breast -8.94% | MCF7 breast 8.09% | HCC-2998 colon 9.7%
inactive: RPMI-8226 leukemia 25.3% | OVCAR-8 ovarian 13.7% | OVCAR-5 ovarian 30.7% | OVCAR-4 ovarian 10.8% | SK-OV-3 ovarian 20.6% | IGROV1 ovarian 24.1% | HS 578T breast 58.2% | T-47D breast 25.7% | MDA-MB-435 melanoma 42.8% | SW-620 colon 39.3% | HCT-116 colon 10.8% | KM12 colon 28.9%

N#Cc1c(-c2ccc(C(F)(F)F)cc2)c(F)c(NCCC2CCC(O)C2)n2c1nc1ccccc12 (configuration not stated)
active: SR leukemia 9.1%
inactive: RPMI-8226 leukemia 49.5% | OVCAR-8 ovarian 45.4% | OVCAR-5 ovarian 88.7% | OVCAR-4 ovarian 69.9% | SK-OV-3 ovarian 43.2% | IGROV1 ovarian 50.2% | OVCAR-3 ovarian 79.9% | HS 578T breast 86.8% | NCI/ADR-RES ovarian 37.9% | T-47D breast 67.9% | BT-549 breast 30.1% | MDA-MB-435 melanoma 84.1% | SW-620 colon 55.6% | MCF7 breast 46.2% | HCT-116 colon 30.7% | HCC-2998 colon 80.7% | KM12 colon 57.9%

O=C(CNc1nc2ccccc2s1)Nc1ccc(-c2nc3ccccc3s2)cc1
inactive: SR leukemia 91.3% | RPMI-8226 leukemia 107% | OVCAR-8 ovarian 102% | OVCAR-5 ovarian 98.4% | OVCAR-4 ovarian 102% | SK-OV-3 ovarian 107% | IGROV1 ovarian 66.6% | OVCAR-3 ovarian 98% | HS 578T breast 100% | NCI/ADR-RES ovarian 102% | T-47D breast 73.9% | BT-549 breast 106% | MDA-MB-435 melanoma 109% | SW-620 colon 109% | MCF7 breast 24.8% | HCT-116 colon 98.9% | HCC-2998 colon 92.1% | KM12 colon 99.2%

COc1ccc(C2CC(=O)c3c(O)c(OC)c(OC)c(OC)c3O2)c(O)c1 (configuration not stated)
inactive: SR leukemia 23% | RPMI-8226 leukemia 32.7% | OVCAR-8 ovarian 36.5% | OVCAR-5 ovarian 54.2% | OVCAR-4 ovarian 48.9% | SK-OV-3 ovarian 42.9% | IGROV1 ovarian 46.3% | HS 578T breast 36.5% | T-47D breast 57.8% | BT-549 breast 60.6% | SW-620 colon 26.2% | MCF7 breast 32.5% | HCT-116 colon 10.2% | HCC-2998 colon 15.9% | KM12 colon 19.9%
active: OVCAR-3 ovarian 0.132% | NCI/ADR-RES ovarian 4.44% | MDA-MB-435 melanoma -33.7%

COc1cc(NC2CCC(=O)N2c2ccc(Cl)cc2Cl)cc(OC)c1OC (configuration not stated)
inactive: SR leukemia 95.6% | RPMI-8226 leukemia 102% | OVCAR-8 ovarian 103% | OVCAR-5 ovarian 99.5% | OVCAR-4 ovarian 101% | SK-OV-3 ovarian 102% | IGROV1 ovarian 105% | OVCAR-3 ovarian 101% | HS 578T breast 102% | NCI/ADR-RES ovarian 99.5% | T-47D breast 98.3% | BT-549 breast 109% | MDA-MB-435 melanoma 94.9% | SW-620 colon 96.8% | MCF7 breast 96.6% | HCT-116 colon 97.1% | HCC-2998 colon 95.7% | KM12 colon 97.7%

O=C1CC(c2ccc(Cl)cc2)c2ncn(-c3cccc(Cl)c3)c2N1 (configuration not stated)
active: MDA-MB-435 melanoma -16.8%
inactive: SR leukemia 27.3% | RPMI-8226 leukemia 58% | OVCAR-8 ovarian 56.5% | OVCAR-5 ovarian 96% | OVCAR-4 ovarian 87.2% | SK-OV-3 ovarian 47.8% | IGROV1 ovarian 59.8% | OVCAR-3 ovarian 13.3% | HS 578T breast 52.8% | NCI/ADR-RES ovarian 26.5% | T-47D breast 68.7% | BT-549 breast 52.5% | SW-620 colon 26% | MCF7 breast 61.2% | HCT-116 colon 19.1% | HCC-2998 colon 77.4% | KM12 colon 54.1%

COc1cc(-c2nc(C(=O)Nc3ccc(C)cc3)nn2-c2ccc(F)c(F)c2)cc(OC)c1OC
inactive: SR leukemia 91.8% | RPMI-8226 leukemia 103% | OVCAR-8 ovarian 103% | OVCAR-5 ovarian 117% | OVCAR-4 ovarian 103% | SK-OV-3 ovarian 89.1% | IGROV1 ovarian 86.9% | OVCAR-3 ovarian 107% | HS 578T breast 121% | NCI/ADR-RES ovarian 93.6% | T-47D breast 77.1% | BT-549 breast 100% | MDA-MB-435 melanoma 93.3% | SW-620 colon 110% | MCF7 breast 95.1% | HCT-116 colon 95.7% | HCC-2998 colon 86.6% | KM12 colon 102%

CO/C=C/C(=O)c1cc2cnc3c(=N)cc(NC(=O)C(C)C)c([nH]1)c23
active: SR leukemia -24% | RPMI-8226 leukemia -38.1% | OVCAR-8 ovarian 0.655% | OVCAR-5 ovarian -16.3% | OVCAR-4 ovarian -10.7% | SK-OV-3 ovarian -25.7% | IGROV1 ovarian -40% | OVCAR-3 ovarian -45.1% | HS 578T breast -6.02% | NCI/ADR-RES ovarian -9.63% | T-47D breast -53.1% | BT-549 breast -58.9% | MDA-MB-435 melanoma -27.5% | SW-620 colon -47.8% | MCF7 breast 1.14% | HCT-116 colon -55.4% | HCC-2998 colon -21% | KM12 colon -23.9%

Nc1c(Cl)cccc1[N+](=O)[O-]
inactive: SR leukemia 104% | RPMI-8226 leukemia 100% | OVCAR-8 ovarian 102% | OVCAR-5 ovarian 102% | OVCAR-4 ovarian 111% | SK-OV-3 ovarian 108% | IGROV1 ovarian 112% | OVCAR-3 ovarian 111% | HS 578T breast 87.8% | NCI/ADR-RES ovarian 102% | T-47D breast 110% | BT-549 breast 114% | MDA-MB-435 melanoma 105% | SW-620 colon 94.6% | MCF7 breast 99.1% | HCT-116 colon 112% | HCC-2998 colon 105% | KM12 colon 107%
